# Laboratory results published in PubChem BioAssay.
# The source made the active and inactive calls.
# Tests used:
# Albumin (Bos taurus) = Albumin (Bos taurus) (UniProt P02769); experiment: compounds binding labelled BSA control protein – biochemical, small-molecule microarray, Alexa647 label, 635/667 nm fluorescence, artefact control for SMM control protein annotation, profiling panel (AID 1118); conditions: BSA-A647 binding, fluorescence 635 nm, higher = more signal;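 note: score merges 667 nm emission intensity and signal-to-noise per printed compound spot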
# [1] = probe aXIP binding to arrayed compounds – biochemical, NeuroSMM set, 635/667 nm fluorescence, primary screen (AID 1119); conditions: small-molecule microarray, higher = more signal, called active from +8 up or from −8 down;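 note: probe is the protein aXip251-270 applied at 1 µg/mL to compound-printed slides; binding of probe to printed compounds measured as 667 nm fluorescence plus signal to noise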
# [2] = probe aNOTCH3 binding on compound microarray – biochemical, small-molecule microarray, 635/667 nm fluorescence, primary screen (AID 1120); conditions: higher = more signal;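 note: probe is a biotin-tagged antibody raised against NOTCH3 rather than NOTCH3 protein; score merges spot fluorescence near 667 nm with spot signal to noise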
# [3] = probe aNOTCH2 binding on compound microarray – biochemical, small-molecule microarray, 635/667 nm fluorescence, primary screen (AID 1121); conditions: higher = more signal;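 note: score merges feature fluorescence read at 667 nm with its signal to noise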
# [4] = target: Carbonic anhydrase 2 (Homo sapiens) (UniProt P00918); experiment: compounds binding carbonic anhydrase 2 – biochemical, small-molecule microarray, Alexa647-labelled CAII, profiling panel (AID 1122); conditions: CAII-A647 binding fluorescence, higher = more signal
# [5] = COS7 lysate on small-molecule microarray, probe aHis, 635 nm (AID 1123); conditions: COS7 cell lysate, fluorescence, higher = more signal;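 note: z-score combines 667nm fluorescence intensity with signal-to-noise per printed compound spot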
# [6] = probe aLAP1 signal on lysate-treated microarray – cell lysate, small-molecule microarray, COS7 lysate, primary screen (AID 1124); conditions: probe aLAP1, fluorescence, higher = more signal;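 note: lysate comes from COS7 cells expressing LAP1 and is applied at 0.3 µg/mL; score merges spot fluorescence near 667 nm with signal-to-noise over triplicate slides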
# Sam68 (KHDRBS1) = experiment: compounds binding KHDRBS1 protein – biochemical, small-molecule microarray, 635 nm fluorescence, primary screen (AID 1125); conditions: higher = more signal;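 note: score merges 667 nm channel intensity with signal to noise over triplicate slides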
# [7] = tested on: Chordin-like protein 2 (CHRDL2); experiment: compounds binding chordin-like 2 – biochemical, small-molecule microarray, 635 nm fluorescence, primary screen (AID 1126); conditions: fluorescence 635 nm, higher = more signal;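 note: printed compound slides probed with Chrdl2 protein at 4 µg/mL for 1 h at 4 C; score merges 667 nm emission intensity with signal to noise over three replicate slides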
# [8] = target: Concanavalin-A (Canavalia ensiformis) (UniProt P02866); experiment: compounds binding concanavalin A lectin – biochemical, small-molecule microarray, Alexa647 label, 635 nm, artefact control for SMM control protein annotation, primary screen (AID 1127); conditions: ConA-A647 binding fluorescence, higher = more signal;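 note: z combines 667 nm emission intensity with signal-to-noise across three replicate slides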
# Sequence of Concanavalin-A (Canavalia ensiformis) (P02866 whole entry, looked up): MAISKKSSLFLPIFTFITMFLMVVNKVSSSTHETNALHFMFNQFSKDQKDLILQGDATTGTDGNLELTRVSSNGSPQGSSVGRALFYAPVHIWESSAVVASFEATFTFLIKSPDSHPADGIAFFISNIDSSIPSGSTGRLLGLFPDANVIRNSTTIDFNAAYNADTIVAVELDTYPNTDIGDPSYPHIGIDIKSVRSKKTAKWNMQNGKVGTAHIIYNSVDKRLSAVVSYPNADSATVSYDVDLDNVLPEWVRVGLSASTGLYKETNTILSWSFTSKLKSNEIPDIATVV
# Sequence of Albumin (Bos taurus) (P02769 whole entry, looked up): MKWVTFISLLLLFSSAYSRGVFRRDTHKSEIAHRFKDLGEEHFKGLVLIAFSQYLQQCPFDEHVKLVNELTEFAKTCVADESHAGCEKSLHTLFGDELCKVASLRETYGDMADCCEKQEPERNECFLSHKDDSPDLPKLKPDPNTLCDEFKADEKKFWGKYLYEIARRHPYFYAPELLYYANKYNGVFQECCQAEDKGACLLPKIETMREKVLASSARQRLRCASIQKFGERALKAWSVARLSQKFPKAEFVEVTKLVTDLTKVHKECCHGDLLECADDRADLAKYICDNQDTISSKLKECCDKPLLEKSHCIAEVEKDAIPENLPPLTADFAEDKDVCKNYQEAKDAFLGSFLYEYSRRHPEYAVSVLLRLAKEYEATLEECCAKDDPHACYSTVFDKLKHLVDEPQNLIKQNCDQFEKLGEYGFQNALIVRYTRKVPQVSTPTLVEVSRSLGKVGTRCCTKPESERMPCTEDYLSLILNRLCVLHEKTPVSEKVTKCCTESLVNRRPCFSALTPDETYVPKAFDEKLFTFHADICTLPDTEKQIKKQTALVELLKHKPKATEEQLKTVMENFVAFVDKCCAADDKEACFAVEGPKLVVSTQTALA
SMILES,composite z-score (Albumin (Bos taurus)),composite Z-score [1],composite z-score [2],composite z-score [3],composite z-score [4],composite z-score [5],composite z-score [6],composite z-score (Sam68 (KHDRBS1)),composite z-score [7],composite z-score [8]
COC(=O)C(CC#Cc1ccc2c(c1)[C@]1(C(=O)N2)[C@H](c2ccccc2OCCO)N2[C@H](c3ccccc3)[C@H](c3ccccc3)OC(=O)[C@H]2[C@@H]1C(=O)Nc1nc2ccccc2s1)C(=O)OC,0.67,-0.364 (inactive),0.106,-0.0928,0.226,1.9,0.379,1.31,0.19,1.15
Cc1ccc(F)cc1S(=O)(=O)N[C@@H]1CCN(C(=O)c2ccc(OC(C)C)cc2)C1,0.0765,-0.107 (inactive),0.116,-0.184,-0.0494,0.644,0.194,1.13,0.686,0.0897
C[N+](C)(C)CCCC[C@@H]1NC(=O)[C@@H]2C[C@H](C(=O)NCCCCCNC(=O)CS)[C@H](c3cccc(OCCO)c3)N2C1=O,0.666,0.0831 (inactive),0.0287,-0.0662,0.399,0.46,-0.343,0.765,0.361,0.88
COc1ccc([Si](C)(C)[C@@H]2[C@@H](CC(=O)N3Cc4ccccc4C[C@H]3CO)O[C@]3(C(=O)N(Cc4cccc(N5CCCCC5=O)c4)c4ccccc43)[C@H]2C)cc1,-0.565,0.436 (inactive),0.0425,-0.133,-0.0599,0.977,0.426,1.29,1.28,1.13
CN1C(=O)C2C=CC(C(O)c3cccc4ccccc34)N(NC(=O)OC(C)(C)C)C2C1=O (stereo not given),1,0.58 (inactive),0.479,0.385,0.752,2.95,1.57,1.3,-0.705,1.17
C=CCOC(=O)[C@@H]1[C@H]2C(=O)O[C@H](c3ccccc3)[C@H](c3ccccc3)N2[C@H](c2ccc(OCCOC(=O)[C@@H]3C[C@@H]4C(=O)N[C@@H](CCCCNC(C)=O)C(=O)N4[C@@H]3c3ccc(O)cc3)cc2)[C@@]12C(=O)Nc1ccc(I)cc12,-0.427,1.48 (inactive),0.844,-0.0458,0.5,1.86,0.705,1.29,0.986,1.15
COC(=O)c1ccc(OC)c(/C=C\CC(CCc2ccccc2)OC(C)=O)c1 (stereo not given),0.804,-0.376 (inactive),-0.272,-0.196,0.557,-0.14,0.275,-0.0896,0.204,0.0426
CC(=O)NCCCC[C@@H]1NC(=O)[C@H]2C[C@@H](C(=O)NCCCCCN)[C@@H](c3cccc(OCCO)c3)N2C1=O,0.796,-0.306 (inactive),0.0493,-0.0878,0.715,0.898,0.2,0.993,0.218,1.2
COCCCNC(=O)[C@]1(Cc2ccccc2CN=[N+]=[N-])N=C(c2ccc(OCCCO)cc2)O[C@@H]1c1ccccc1CN=[N+]=[N-],0.864,0.701 (inactive),0.364,0.309,0.613,2.28,1.09,1.29,-0.0479,1
C=CCOC(=O)[C@@H]1[C@H]2C(=O)O[C@H](c3ccccc3)[C@H](c3ccccc3)N2[C@H](c2ccc(OCCOC(=O)[C@H]3C[C@H]4C(=O)N[C@@H](Cc5ccccc5)C(=O)N4[C@H]3c3cccc(OCCO)c3)cc2)[C@@]12C(=O)Nc1ccc(I)cc12,-0.868,0.111 (inactive),0.319,-0.103,0.344,0.798,0.331,1.31,1,1.11
COC(=O)[C@@]1(Cc2ccccc2)[C@H]2c3cc(C(=O)N(C)C)n(Cc4ccc(O)c(OC)c4)c3C[C@H]2CN1C(=O)c1ccccc1,0.955,0.403 (inactive),0.808,-0.246,0.759,2.17,0.091,0.507,-0.629,1.1
CN(C)CCCC[C@@H]1NC(=O)[C@H]2C[C@@H](C(=O)NCCCCCCNC(=O)CS)[C@@H](c3ccc(O)cc3)N2C1=O,0.468,-0.131 (inactive),-0.159,-0.14,0.802,2.66,0.957,0.457,-0.0412,-0.263
Cc1ccc(S[C@]2(C(=O)O)CC(=O)N(C3CCCCC3)[C@@H]2c2ccc(CO)cc2)cc1,0.242,0.842 (inactive),-0.398,0.0394,0.714,1.29,0.975,1.31,-0.134,1.16
O=C1C2C=CC(C(O)c3ccccn3)N(Nc3ccccc3)C2C(=O)N1c1ccccc1 (stereo not given),1.03,0.959 (inactive),-0.0026,-0.0995,0.824,0.696,-0.247,-0.419,-0.493,0.36
O=C1C[C@@](C(=O)O)(c2ccc([N+](=O)[O-])cc2)[C@@H](c2ccc(CO)cc2)N1CC12CC3CC(CC(C3)C1)C2,0.656,-0.261 (inactive),0.18,0.0362,0.46,1.74,0.611,1.19,-0.346,0.687
COc1ccc([Si](C)(C)[C@H]2[C@H](CCO)O[C@@]3(C(=O)N(Cc4cccc(N5CCOC5=O)c4)c4ccccc43)[C@@H]2C)cc1,0.688,0.207 (inactive),0.0203,-0.0942,0.281,1.04,-0.15,0.996,-0.0894,1.1
NC(=O)NCC#Cc1ccc2c(c1)[C@]1(C(=O)N2)[C@H](c2ccc(OCCO)cc2)N2[C@H](c3ccccc3)[C@H](c3ccccc3)OC(=O)[C@H]2[C@@H]1C(=O)N1CCCCCCC1,0.435,5.46 (inactive),2.08,1.13,0.894,2.81,0.669,1.23,1.13,1.14
CCN(CC)c1ccc(N2CC=CC34O[C@@H]5/C=C\CCCOC(=O)C5[C@H]3C(=O)N(CCCCCCO)[C@@H]4C2=O)cc1 (stereo not given in full),0.248,0.703 (inactive),-0.194,-0.145,0.898,0.846,0.613,-0.32,-2.28,-0.642
COc1ccc(CCNC(=O)[C@@H]2c3ccccc3C(=O)N(Cc3ccccc3)[C@H]2c2ccc(CO)cc2)cc1,0.286,-0.149 (inactive),-0.199,-0.0562,0.735,1.64,1.36,1.34,0.156,0.526
O=C1c2ccccc2C(=O)C2CC([C@H]3Oc4ccccc4S(=O)(=O)N4CCC[C@@H]34)=CCC12 (stereo not given in full),0.793,0.251 (inactive),-0.122,-0.117,-0.241,-0.296,-0.363,-0.557,0.139,-1
O=C(NCc1ccccc1)[C@]1(Cc2ccccc2)N=C(c2ccc(OCCCO)cc2)O[C@@H]1c1ccccc1,0.895,0.638 (inactive),0.062,-0.0519,0.604,1.32,0.225,0.938,-0.243,0.418
C=C(C)[C@@H]1CC=C(C(O)C2C=CC3C(=O)N(C4CCCCC4)C(=O)C3N2Nc2ccc(OC)cc2)CC1 (stereo not given in full),0.902,0.494 (inactive),0.323,-0.141,0.59,2.54,0.273,1.29,0.0811,1.09
Cc1ccc(S[C@]2(C(=O)O)CC(=O)N(Cc3ccccc3C(F)(F)F)[C@@H]2c2ccc(CO)cc2)cc1,-0.283,-0.612 (inactive),-0.128,-0.164,0.653,1.79,-0.67,-0.298,-1.6,-0.373
CC(=O)NCCCC[C@@H]1NC(=O)[C@@H]2C[C@H](C(=O)NCCCC[N+](C)(C)C)[C@H](c3cccc(OCCO)c3)N2C1=O,-0.134,0.0725 (inactive),0.0426,-0.125,0.799,0.661,0.331,-1.33,0.349,-0.0028
